Laboratory results taken from PubChem BioAssay AID1159580 (chemical genetic matrix, 2015).
Hit rate of the full screen: of about 5,500 compounds, about 2,000 (36%) were called active. About 18% were inconclusive and are not listed. Rule as the data show it: active = normalized growth mostly below about 0.91 (no sharp cut-off); inconclusive = no clear call, values can overlap the other calls; inactive = mostly above about 0.92. This is one part of the list.

Experiment: chemical genetic growth profiling, strain panel (AID 1159580);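 also: tested at 20 µM; growth read once vehicle control cultures reached saturation at 30 °C; 1 = growth at the plate median or of vehicle wells; lower values mean less growth of the strain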
Details: S. cerevisiae deletion strains, growth OD

Measured: normalized growth

O=S(=O)(c1cccc2c(I)cccc12)N1CCCNCC1
inactive: locus YAL013W, strain DEP1, hits give low values 0.983 | locus YAL040C, strain CLN3, hits give low values 0.979 | locus YCL061C, strain MRC1 (second series), hits give low values 0.984 | locus YDR150W, strain NUM1, hits give low values 0.991 | locus YDR363W, strain ESC2, hits give low values 0.958 | locus YER002W, strain NOP16, hits give low values 1.01 | locus YGR078C, strain PAC10, hits give low values 0.982 | locus YGR229C, strain SMI1, hits give low values 1 | locus YJR075W, strain HOC1, hits give low values 1.01 | locus YNL128W, strain TEP1, hits give low values 1.06 | locus YNL153C, strain GIM3, hits give low values 0.927 | locus YNL175C, strain NOP13, hits give low values 0.995 | locus YNL197C, strain WHI3, hits give low values 0.986 | locus YNL224C, strain SQS1, hits give low values 1.02 | locus YOR083W, strain WHI5 (second series), hits give low values 0.932 | locus YPL241C, strain CIN2, hits give low values 0.984

C[C@]12C=CC(=O)C=C1CCC1C2[C@@H](O)C[C@@]2(C)C1CC[C@]2(O)C(=O)COP(=O)(O)O (stereo partly specified)
inactive: locus YAL021C, strain ccr4, hits give low values 1.01 | locus YAL026C, strain drs2, hits give low values 1 | locus YAL030W, strain snc1, hits give low values 1 | locus YBL061C, strain skt5, hits give low values 0.995 | locus YBR009C, strain hhf1, hits give low values 1 | locus YBR023C, strain chs3, hits give low values 0.998 | locus YBR171W, strain sec66, hits give low values 0.995 | locus YBR231C, strain swc5, hits give low values 1.01 | locus YBR279W, strain paf1, hits give low values 1.01 | locus YCL011C, strain gbp2, hits give low values 1 | locus YCL016C, strain dcc1, hits give low values 0.995 | locus YCL061C, strain MRC1, hits give low values 0.995 | locus YCL069W, strain vba3, hits give low values 1.01 | locus YCR088W, strain abp1, hits give low values 1.01 | locus YDL005C, strain med2, hits give low values 1 | locus YDL040C, strain nat1, hits give low values 0.997 | locus YDR001C, strain nth1, hits give low values 1 | locus YDR069C, strain doa4, hits give low values 0.998 | locus YDR137W, strain rgp1, hits give low values 1.02 | locus YDR159W, strain sac3, hits give low values 0.98 | locus YDR195W, strain ref2 0.954 | locus YDR297W, strain sur2, hits give low values 1 | locus YDR334W, strain swr1, hits give low values 1.01 | locus YDR335W, strain msn5, hits give low values 0.998 | locus YDR392W, strain spt3, hits give low values 0.96 | locus YEL003W, strain gim4, hits give low values 1.01 | locus YEL037C, strain rad23, hits give low values 1.04 | locus YEL061C, strain CIN8 (second series), hits give low values 0.999 | locus YER015W, strain faa2, hits give low values 0.999 | locus YER016W, strain bim1, hits give low values 0.99 | locus YER111C, strain swi4, hits give low values 0.998 | locus YER155C, strain BEM2 (second series), hits give low values 1.01 | locus YFR010W, strain ubp6, hits give low values 1.01 | locus YGL167C, strain pmr1, hits give low values 1 | locus YGL173C, strain kem1, hits give low values 1 | locus YGL227W, strain vid30, hits give low values 0.996 | locus YGL240W, strain doc1, hits give low values 0.996 | locus YGL253W, strain hxk2, hits give low values 0.995 | locus YHR013C, strain ard1, hits give low values 1 | locus YHR027C, strain rpn1, hits give low values 1 | locus YHR030C, strain SLT2, hits give low values 1.04 | locus YHR079C, strain IRE1, hits give low values 1.02 | locus YHR142W, strain chs7, hits give low values 0.999 | locus YJL092W, strain hpr5, hits give low values 0.993 | locus YJL095W, strain BCK1 (second series), hits give low values 0.994 | locus YJL095W, strain BCK1, hits give low values 0.977 | locus YJL115W, strain asf1, hits give low values 0.995 | locus YJL129C, strain trk1, hits give low values 1 | locus YJL154C, strain vps35, hits give low values 1.01 | locus YJL164C, strain tpk1, hits give low values 0.995 | locus YJL166W, strain qcr8, hits give low values 1.01 | locus YJL187C, strain SWE1, hits give low values 1.01 | locus YJR066W, strain TOR1, hits give low values 0.973 | locus YKL160W, strain elf1, hits give low values 1 | locus YKR026C, strain gcn3, hits give low values 0.984 | locus YKR091W, strain srl3, hits give low values 1 | locus YLL001W, strain dnm1, hits give low values 1 | locus YLL026W, hits give low values 0.992 | locus YLL041C, strain sdh2, hits give low values 1 | locus YLR027C, strain aat2, hits give low values 1.01 | locus YLR113W, strain HOG1, hits give low values 0.984 | locus YLR221C, strain rsa3, hits give low values 1.01 | locus YLR258W, strain gsy2, hits give low values 1 | locus YLR262C, strain YPT6 (second series), hits give low values 1.01 | locus YLR320W, strain mms22, hits give low values 1 | locus YLR342W, strain FKS1, hits give low values 0.989 | locus YLR357W, strain rsc2, hits give low values 0.983 | locus YLR370C, strain arc18, hits give low values 1 | locus YLR384C, strain iki3, hits give low values 1 | locus YML120C, strain ndi1, hits give low values 1.01 | locus YMR058W, strain fet3, hits give low values 0.996 | locus YMR125W, strain sto1, hits give low values 0.98 | locus YMR129W, hits give low values 1.01 | locus YMR205C, strain PFK2, hits give low values 0.992 | locus YMR231W, strain pep5, hits give low values 1 | locus YNL071W, strain lat1, hits give low values 1 | locus YNL183C, strain NPR1, hits give low values 0.973 | locus YNL209W, strain ssb2, hits give low values 1 | locus YNL248C, strain rpa49, hits give low values 1.02 | locus YNL322C, strain KRE1 (second series), hits give low values 1 | locus YNR049C, strain mso1, hits give low values 1.01 | locus YOR001W, strain rrp6, hits give low values 1.01 | locus YOR070C, strain gyp1, hits give low values 0.994 | locus YOR080W, strain dia2, hits give low values 0.998 | locus YOR083W, strain WHI5, hits give low values 1.01 | locus YOR106W, strain vam3, hits give low values 1.01 | locus YOR231W, strain MKK1, hits give low values 1.02 | locus YOR265W, strain rbl2, hits give low values 0.995 | locus YOR270C, strain vph1, hits give low values 1.03 | locus YOR290C, strain snf2, hits give low values 1.02 | locus YPL051W, strain arl3, hits give low values 1.01 | locus YPL078C, strain atp4, hits give low values 1 | locus YPL106C, strain sse1, hits give low values 1.01 | locus YPL240C, strain hsp82, hits give low values 0.996 | locus YPL256C, strain CLN2, hits give low values 0.997
